# Assay results published in PubChem BioAssay AID1626 (SRMLSC, 2009).
# Screen size: about 220,000 compounds; about 2,000 (0.91%) were called active. Another 2% or so got no clear call; they are omitted. Cut-off read from the data, not from the text of the source: inconclusive = inhibition above about 80% without an active follow-up result; inactive = below that; test concentration not stated here. These entries were drawn from the full list. Results with a measured potency or affinity are listed apart.
# Test: M. tuberculosis H37Rv growth inhibitors, H37Rv strain (AID 1626);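 note: bacteria incubated seven days before Alamar blue readout; 0% = bacteria only wells and 100% = bacteria with antibiotic wells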
# Conditions: hits give high values, concentration not given here
row,SMILES,inhibition
1,O=[N+]([O-])c1cc(/C=N\Nc2nc(-c3ccccc3)cs2)ccc1O,-2.52% (inactive)
2,O=C(Nc1ccccc1Cl)Oc1ccc(Cl)cc1Cl,-3.15% (inactive)
3,O=C(Nc1ccccc1Cl)Nc1ccccc1Cl,-9.3% (inactive)
4,Cn1c(NC(=O)C2CC2)cc(=O)n(C)c1=O,5.07% (inactive)
5,CCn1c(/C=C/c2ccccc2)nc2ccccc2c1=O,0.15% (inactive)
6,O=c1oc(/C=C/c2ccccc2)nc2sc3c(c12)CCC3,-3.48% (inactive)
7,COC(=O)c1cc(OC)c(OC)cc1NC(=O)c1cccnc1,4.7% (inactive)
8,CCCOc1c(Cl)cc(C(=O)NC)cc1OC,12% (inactive)
9,COC(=O)CC1C(=O)NCCN1C(=O)c1sc2ccccc2c1Cl (centres undefined),-9.23% (inactive)
10,O=C(COC(=O)Cc1ccccc1F)Nc1ccc(Cl)cn1,-6.09% (inactive)
11,COc1ccc(S(=O)(=O)c2cnc3ccc(OC)cc3c2N2CCC3(CC2)OCCO3)cc1,9.48% (inactive)
12,CCOc1ccc2ncc(S(=O)(=O)c3ccccc3)c(N3CCC4(CC3)OCCO4)c2c1,-1.36% (inactive)
13,Cc1ccc(N2C(=O)[C@@H]3[C@H](C2=O)C2c4ccccc4C=NN2[C@@H]3C(=O)c2ccc(Cl)cc2)cc1 (some centres undefined),8.72% (inactive)
14,Cc1ccc(-n2cc(-c3ccc([N+](=O)[O-])cc3)[nH]c2=S)c(C)c1,3.47% (inactive)
15,O=C(O)c1ccnc(SCC(=O)c2ccccc2)c1,-4.56% (inactive)
16,Cc1ccc(C(=O)CSc2ccccn2)cc1,-3.3% (inactive)
17,CCC(CC)C(=O)Nc1cc([N+](=O)[O-])ccc1Cl,5.59% (inactive)
18,O=C(CCCC(=O)OCC(Cl)=C(Cl)Cl)Nc1ccccc1F,-0.28% (inactive)
19,CCOC(=O)c1ccccc1Nc1cn(C(C)=O)c2ccccc12,3.14% (inactive)
20,COc1ccccc1N(C(=O)CCl)c1cn(C(C)=O)c2ccccc12,42.8% (inactive)
21,CC(=O)N(c1ccc(Cl)cc1)c1cn(C(C)=O)c2ccccc12,11.9% (inactive)
22,O=Cc1[nH]c2ccccc2c1N(C(=O)CCl)c1ccc([N+](=O)[O-])cc1,-1.28% (inactive)
23,COC(=O)c1cn(C(=O)c2ccc(Cl)cc2)c2ccccc12,-3.26% (inactive)
24,CC(=O)n1cc(-c2ccncc2)c2ccccc21,8.31% (inactive)
25,CC(=O)n1cc(Nc2ccccc2C(=O)O)c2ccccc21,-4.19% (inactive)

row,SMILES,inhibition
1,CC(=O)n1cc(Nc2ccc([N+](=O)[O-])cc2)c2ccccc21,3.13% (inactive)
2,CC(NC(=O)COC(=O)C1CSC2(C)CCC(=O)N12)C12CC3CC(CC(C3)C1)C2 (centres undefined),-1.31% (inactive)
3,O=C(CN1CCN(Cc2ccccc2)CC1)N/N=C/c1ccccc1F,-1.58% (inactive)
4,Cn1cc(CNCc2cn(C)nc2-c2ccc(C3CCCCC3)cc2)cn1,8.48% (inactive)
5,COc1ccc(C(=O)c2ccc(Cl)cc2)cc1,6.37% (inactive)
6,CCOC(=O)C1CCN(S(=O)(=O)c2ccc(-n3cnnn3)c(C)c2)CC1,-3.24% (inactive)
7,O=C(COC(=O)c1ccc(Cl)nc1)NCc1ccco1,-2.82% (inactive)
8,Clc1cccc(Cl)c1Cn1nnc(N2CCCC2)n1,-4.55% (inactive)
9,O=C(CCCn1c(SCC(=O)c2ccc(Cl)cc2)nc2ccccc2c1=O)NCc1ccco1,-0.03% (inactive)
10,Cc1cc(C)c2cc(C)c(SCC(=O)NCc3ccco3)nc2c1,-6.87% (inactive)
11,CCc1ccccc1NC(=S)N1CCNC(=O)C1CC(=O)OC (centres undefined),3.01% (inactive)
12,Cc1ccc(NC2=C(Cl)C(=O)OC2OC(C)C)cc1 (centres undefined),-6.44% (inactive)
13,CCN(CC)S(=O)(=O)c1ccc(N2CCOCC2)c(NC(=O)c2ccc(NC(C)=O)cc2)c1,-0.34% (inactive)
14,CC(=S)/C=C1\Sc2ccccc2N1C,-6.98% (inactive)
15,CCCCN1/C(=C/c2ccc3ccccc3[n+]2CC)Sc2ccccc21,-5.31% (inactive)
16,NC(=O)C1=NOC(CNc2ncc(C(F)(F)F)cc2Cl)C1 (centres undefined),-9.36% (inactive)
17,CCN(CC)S(=O)(=O)c1ccc(C(=O)N2CCc3ccccc32)cc1,-0.89% (inactive)
18,O=C(/C=C/c1ccccc1)NCc1cccnc1,-0.63% (inactive)
19,O=C(Nc1ccccc1N1CCN(C(=O)c2ccccc2)CC1)c1cc(Br)ccc1Cl,8.71% (inactive)
20,COc1c(C)cc(Br)cc1C(=O)Nc1ccccc1N1CCN(C(=O)c2ccccc2)CC1,19.8% (inactive)
21,Cc1[nH]n(C2=NCCS2)c(=O)c1N=Nc1ccccc1,2.69% (inactive)
22,Cc1cc(C)n2[nH]c(=O)c(N=Nc3cccc(C(F)(F)F)c3)c2n1,46.9% (inactive)
23,CN(c1ccccc1C(=O)N1CCN(Cc2ccc3c(c2)OCO3)CC1)S(C)(=O)=O,-0.54% (inactive)
24,O=C(CCC(=O)OCc1cccc(C(=O)Oc2ccccc2)c1)Nc1cccc2ccccc12,4.16% (inactive)
25,COc1ccc(NC(=O)CCC(=O)OCc2ccc(C(=O)Oc3ccc(Cl)cc3)cc2)cc1,23.3% (inactive)

row,SMILES,inhibition
1,CC(C)(C)Nc1c([N+](=O)[O-])c(=O)sc2ccccc12,-10.8% (inactive)
2,NC(=O)C1CCN(C(=O)c2ccc3c(=O)n(Cc4ccco4)c(SCC(=O)c4ccccc4)nc3c2)CC1,-1.82% (inactive)
3,CN(CCO)c1nc(N)c(C#N)c(CC#N)c1C#N,-7.58% (inactive)
4,CCOc1ccccc1N1CCN(CC(=O)NC(=O)NCc2ccco2)CC1,-1.18% (inactive)
5,COc1ccc(NC(=O)N2CCCCCC2)c(OC)c1,-4.07% (inactive)
6,Cn1c(N)c(C(=O)COC(=O)c2cnc(Cl)c(Cl)c2)c(=O)n(C)c1=O,-6.46% (inactive)
7,CC(C)Cn1c(N)c(C(=O)COC(=O)c2ccc(Cl)cc2)c(=O)n(C)c1=O,11.4% (inactive)
8,COc1ccccc1CNc1nc2nc3c(c(=O)n2[nH]1)CCC3,0.1% (inactive)
9,O=c1c2c(nc3nc(NCc4cccc(Cl)c4)[nH]n13)CCC2,2.7% (inactive)
10,O=c1c2c(nc3nc(NCc4ccccc4Cl)[nH]n13)CCC2,-14.3% (inactive)
11,CCOc1ccccc1CNc1nc2nc3c(c(=O)n2[nH]1)CCC3,-2.76% (inactive)
12,O=C(CO/N=C/c1ccccc1OC(F)F)NCc1ccco1,-2.9% (inactive)
13,O=S(=O)(c1ccc(Cl)nc1)N1CCN(c2ncccn2)CC1,-8.21% (inactive)
14,CN(C)CCCNc1ncc(C(F)(F)F)cc1Cl,4.38% (inactive)
15,CC1=C(C(=O)Nc2ccc(C)cc2C)C(c2ccc(Cl)cc2)n2nc(C(=O)OC(C)C)nc2N1 (centres undefined),5.54% (inactive)
16,CN(C)CCCNC(=O)/C(=C\c1ccc(-c2cccc([N+](=O)[O-])c2)o1)NC(=O)c1ccccc1,-5.38% (inactive)
17,CN(C)CCNC(=O)/C(=C/c1ccc(-c2cccc(Cl)c2)o1)NC(=O)c1ccccc1,5.87% (inactive)
18,CN(C)CCNC(=O)/C(=C/c1ccc(-c2ccc(Cl)cc2)o1)NC(=O)c1ccccc1,10.2% (inactive)
19,CN(C)CCCNC(=O)/C(=C\c1ccc(-c2ccc(Br)cc2)o1)NC(=O)c1ccccc1,6.54% (inactive)
20,COC(=O)C1=C(c2cc3ccccc3s2)C[C@@H]2CC[C@H]1N2C(=O)NCCCOC(C)C,-2.33% (inactive)
21,Cc1cccc(/N=C/c2c(C)[nH]n(-c3ccccc3)c2=O)n1,-10.6% (inactive)
22,O=C(Cn1nc(CNc2ccc(Br)cc2)[n+]2c1CCCCC2)c1ccc([N+](=O)[O-])cc1,28.2% (inactive)
23,O=C(Cn1nc(CNc2ccc(Cl)cc2)[n+]2c1CCCCC2)c1ccccc1,9.42% (inactive)
24,COC(=O)CN1C(=O)[C@@H]2[C@H](C1=O)[C@@H]1CC(C(=O)OC)=C[C@@H](C(=O)OC)[C@@H]3C1=C(C(=O)[C@@]3(C)NC(=O)c1ccccc1)[C@@H]2C,-6.86% (inactive)
25,CS(=O)(=O)N(CCc1ccccc1)CC(=O)NCc1ccccc1Cl,6% (inactive)

row,SMILES,inhibition
1,COc1ccc(CSc2nnc(C)n2N)cc1Br,-9.64% (inactive)
2,COc1cc(/C=C(\NC(C)=O)C(=O)NC(C)(C)C)ccc1OC(C)=O,-3% (inactive)
3,CCCOC(=O)CSc1nc(N)c(C#N)c(CC)c1C#N,-6.1% (inactive)
4,COC(=O)CSc1nc(N)c(C#N)c(C(C)C)c1C#N,0.87% (inactive)
5,COC(=O)CSc1nc(N)c(C#N)c(-c2ccc(O)cc2)c1C#N,-2.05% (inactive)
6,CCOC(=O)CSc1nc(C)cc(C)c1C#N,-7.74% (inactive)
7,COc1ccc(N(CC(=O)Nc2c(C)n(C)n(-c3ccccc3)c2=O)S(=O)(=O)c2ccc(F)cc2)cc1,-0.85% (inactive)
8,CC(C)OC(=O)CSc1nnc(-c2cnccn2)n1-c1ccccc1,-8.06% (inactive)
9,CC(NC(=S)Nc1ccc([N+](=O)[O-])cc1)c1ccncc1 (centres undefined),2.79% (inactive)
10,CC(C)(C)Nc1nc(SCc2ccccc2)nc(N2CCOCC2)n1,1.1% (inactive)
11,O=C(NCc1ccco1)C(=O)NCC1OCCN1S(=O)(=O)c1ccc(F)cc1 (centres undefined),0.03% (inactive)
12,Nc1c2c(nc3ccccc13)N(C1CCCCC1)CC2,1.71% (inactive)
13,Nc1c2c(nc3ccc(Br)cc13)N(c1ccccc1)CC2,14.3% (inactive)
14,CCOC(=O)c1cnn(-c2nc3c(C)cccc3s2)c1C,-7.79% (inactive)
15,COC(=O)c1cnn(-c2nc3c(C)cccc3s2)c1C,-0.32% (inactive)
16,O=C(O)COCc1nc2ccccc2s1,0.38% (inactive)
17,CCCC(=O)N1CCN(c2ccc(NC(=O)c3ccco3)cc2)CC1,-4.48% (inactive)
18,CCCC(=O)N1CCN(c2ccc(NC(=O)c3cc4ccccc4o3)cc2Cl)CC1,11% (inactive)
19,O=C(Nc1cccc(Cl)c1N1CCOCC1)c1ccc([N+](=O)[O-])o1,1.19% (inactive)
20,CCCC(=O)N1CCN(c2ccc(NC(=O)c3ccc(Br)o3)cc2)CC1,-2.24% (inactive)
21,CC(=O)N1CCN(c2ccc(NC(=O)c3ccc(N4CCCC4)c([N+](=O)[O-])c3)cc2Cl)CC1,44.6% (inactive)
22,CCCC(=O)N1CCN(c2ccc([N+](=O)[O-])cc2Cl)CC1,6.77% (inactive)
23,O=C(Nc1cccc(Cl)c1N1CCCCC1)c1ccc(N2CCOCC2)c([N+](=O)[O-])c1,2.9% (inactive)
24,O=C(Nc1ccc(N2CCOCC2)c(Cl)c1)c1ccc(Br)o1,5.36% (inactive)
